Data reported in PubChem BioAssay (NCATS).
Records with an inconclusive call do not appear. The source made the active and inactive calls. Calls follow the shape of the full dose curve.

Test: VSVG counterscreen qHTS to identify inhibitors of SARS-CoV-2 cell entry (AID 1645847); also: nearly all actives have a fitted effect of over 65% in size
Settings: VSV-G pseudotyped particle entry, luciferase; series mostly up to 57.2 µM; activity change, negative = inhibition: at the top concentration
Description: Assay Provider: Wei Zheng, Ph.D.
National Center for Advancing Translational Sciences, National Institute of Health, Rockville, MD.
SARS-CoV-2 spike protein, within the viral envelope, mediates viral attachment and infection of host cells. The SARS-CoV-2 spike protein specifically binds to the host receptor ACE2 (Angiotensin-converting enzyme 2). This interaction promotes endocytosis of the viral particle, additional events lead to viral-host cell membrane fusion and release of the viral contents, allowing viral replication.
While SARS-CoV-2 requires BSL-3 facilities for live virus work, pseudotyped partices (PP) that incorporate SARS-CoV-2 spike proteins without replication elements could facilitate studies on viral entry mechanisms in a BSL-2 setting. This PP cell entry assay could also enable screening of small molecule compound libraries in BSL-2 setting to identify inhibitors of SARS-CoV-2 cell entry.
SEQUENCE No. (e.g., 1, 2, 3, etc.); […] (e.g., Cells, Incubation, Reagent, etc.); VALUE and DESCRIPTION.
1. Cells. Seed 1500 HEK293-ACE2 cells (Expi293F with stable expression of human ACE2) in 2 microL/well media (DMEM, 10% FBS, 1x L-glutamine, 1x Pen/Strep, 1 ug/ml puromycin) in white 1536-well assay plates (Greiner #782073).
2. Incubation. Incubate at 37 degrees C with 5% CO2 overnight (~16 h).
3. Compound. Dispense 23 nL/well compounds in DMSO via pin transfer.
4. Incubation. Incubate for 1 h at 37C 5% CO2.
5. Reagent. Dispense 2 microL/well of vesicular stomatitis virus G glycoprotein (VSV-G) pseudotyped particles (PP). [a] PPs are produced with murine leukemia virus pseudo-typing.
6. Centrifugation. […]
7. Incubation. Incubate at for 48 h at 37C 5% CO2
8. Centrifugation. Remove supernatant with gentle centrifugation using a Blue Washer (BlueCat Bio).
9. Reagent. Dispense 4 microL/well of Bright-Glo Luciferase detection reagent (Promega #E2620).
10. Incubation. Incubate for 5 min at room temperature.
11. Detection. Read luminescence signal (ViewLux plate reader, PerkinElmer). Data was normalized with wells containing VSV-G PP as 100%, and wells containing bald PP (no fusion protein) as 0%.
% is scaled to controls: 0 for no effect and ±100 for the full control effect; potency is read from the fitted curve at half-maximal effect.

Structure (SMILES)	Potency	activity change, negative = inhibition
Nc1nc2[nH]cc(CCc3ccc(C(=O)N[C@@H](CCC(=O)O)C(=O)O)cc3)c2c(=O)[nH]1	1.71 µM (active)	
Cc1cc2c(cc1CC(=O)c1sccc1S(=O)(=O)Nc1onc(C)c1Cl)OCO2		0.877% (inactive)
Nc1ccn([C@@H]2O[C@H](CO)[C@@H](O)C2O)c(=O)n1 (stereo partly specified)	4.82 µM (active)	
CN1C(C(=O)Nc2ccccn2)=C(O)c2ccccc2S1(=O)=O	21.5 µM (active)	
Cc1ccc(Nc2nccc(N(C)c3ccc4c(C)n(C)nc4c3)n2)cc1S(N)(=O)=O	12.1 µM (active)	
Oc1ccc(Cl)c2cccnc12	3.04 µM (active)	
CC(C)=CCC/C(C)=C/CC/C(C)=C/CCC(=O)OC/C=C(\C)CCC=C(C)C	1.08 µM (active)	
Cc1cc(NS(=O)(=O)c2ccc(N)cc2)nc(C)n1		-31.7% (inactive)
CC(C)OC(=O)OCOP(=O)(CO[C@H](C)Cn1cnc2c(N)ncnc21)OCOC(=O)OC(C)C	0.0192 µM (active)	
O=C1CN(/N=C/c2ccc([N+](=O)[O-])o2)C(=O)N1	1.92 µM (active)	
CCOc1ccc2nc3cc(N)ccc3c(N)c2c1	21.5 µM (active)	
C[n+]1c2cc(N)ccc2cc2ccc(N)cc21 (tested in a mixture with another compound)	4.29 µM (active)	
C[C@]12C=CC(=O)C=C1CC[C@@H]1[C@@H]2[C@@H](O)C[C@@]2(C)[C@H]1CC[C@]2(O)C(=O)CO	13.6 µM (active)	
COC(=O)C1=C(C)NC(C)=C(C(=O)OCC(C)=O)C1c1ccccc1[N+](=O)[O-] (stereo unspecified)	8.57 µM (active)	
Cc1nc2ccc(CN(C)c3ccc(C(=O)N[C@@H](CCC(=O)O)C(=O)O)s3)cc2c(=O)[nH]1	0.304 µM (active)	
COc1cccc2c1C(=O)c1c(O)c3c(c(O)c1C2=O)C[C@@](O)(C(=O)CO)CC3OC1CC(N2CCOC(OC)C2)C(O)C(C)O1 (stereo partly specified)	0.0482 µM (active)	
CCN(CC)C(C)CN1c2ccccc2Sc2ccccc21 (stereo unspecified)	0.341 µM (active)	
COc1cccc2c1C(=O)c1c(O)c3c(c(O)c1C2=O)C[C@@](O)(C(=O)CO)C[C@@H]3O[C@H]1C[C@H](N)[C@@H](O)[C@H](C)O1	0.0961 µM (active)	
CCCCCCNC(=O)n1cc(F)c(=O)[nH]c1=O	5.41 µM (active)	
CC(C)c1cccc(C(C)C)c1O		-15.1% (inactive)
Cc1c(C)c2c(c(C)c1O)CCC(C)(COc1ccc(CC3SC(=O)NC3=O)cc1)O2 (stereo unspecified)	24.1 µM (active)	
